Measurements: PubChem BioAssay
Active and inactive are the calls of the source. How the calls were made is not given here.

Each molecule was assayed against Pantothenate synthetase (Mycobacterium tuberculosis (strain ATCC 25618 / H37Rv)) (UniProt P9WIL5) (assay: Recombinant Mtb pantothenate synthetase (PanC) inhibitors, coupled enzyme, confirmatory (AID 375;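 further: 0% = full reaction with vehicle and 100% = no enzyme background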)). Settings: coupled enzyme assay; at 10 µM, hits give high values.
Chain of Pantothenate synthetase (Mycobacterium tuberculosis (strain ATCC 25618 / H37Rv)) (P9WIL5 whole entry, looked up): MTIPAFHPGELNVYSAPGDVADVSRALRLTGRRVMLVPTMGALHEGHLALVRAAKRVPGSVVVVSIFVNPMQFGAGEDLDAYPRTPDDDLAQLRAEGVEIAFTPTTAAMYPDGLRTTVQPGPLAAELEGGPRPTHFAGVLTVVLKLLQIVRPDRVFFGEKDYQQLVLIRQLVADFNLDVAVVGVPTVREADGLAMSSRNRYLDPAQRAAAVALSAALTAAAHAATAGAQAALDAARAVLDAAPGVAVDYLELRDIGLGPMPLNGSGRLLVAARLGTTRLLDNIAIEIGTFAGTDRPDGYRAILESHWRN

| SMILES | inhibition |
| --- | --- |
| O=C(Nc1ccc(SC(F)F)cc1)c1ccc2nccnc2c1 | 0% (inactive) |
| OC(CNCCc1ccccc1)c1ccccc1 (stereo not given) | 2% (inactive) |
| O=C1Nc2ccccc2OC1CC(=O)N1CCCC1 (stereo not given) | 0% (inactive) |
| Cc1noc(C)c1S(=O)(=O)NCCN1CCN(c2ccccc2)CC1 | 4% (inactive) |
| CCOc1ccc(N(CC(=O)NCc2cccc(OC)c2)S(=O)(=O)c2c(C)noc2C)cc1 | 6% (inactive) |
| CCCCc1cc(=O)oc2c(CN3CCCC3)c(O)c(Cl)cc12 | 7% (inactive) |
| CCOc1cc2[nH]c(=O)n(CCC(=O)NCCc3ccc(OC)c(OC)c3)c(=O)c2cc1OCC | 1% (inactive) |
| CC(=O)Nc1ccc(S(=O)(=O)N2CCN(C(C)CCc3ccccc3)CC2)cc1 (stereo not given) | 2% (inactive) |
| CC1=C(C#N)C(c2ccc3ncccc3c2)C(C#N)=C(C)N1 | 4% (inactive) |
| CC1(C)NC(=O)N(CC(O)CN2CCCC2)C1=O (stereo not given) | 2% (inactive) |
| Cc1occc1C(=O)Nc1ccccc1NC(=O)c1ccoc1C | 3% (inactive) |
| COCCCNC(=O)CCc1nc2cccnc2n1Cc1ccc(OC)cc1 | 0% (inactive) |
| CN1C(=O)C(O)(CC(=O)c2ccccc2O)c2cc(Br)ccc21 (stereo not given) | 0% (inactive) |
| CCC(C)(C)NC(=O)CN(Cc1ccc2c(c1)OCO2)C(=O)CCC(=O)Nc1ccccn1 | 3% (inactive) |
| O=C(OCC#CCSc1nnc(-c2ccccc2)o1)c1cccs1 | 0% (inactive) |
| Cc1ccc2c(c1)C(N1CCCC1=O)CC(c1ccco1)N2 (stereo not given) | 0% (inactive) |
| CCOCCCn1c(=S)[nH]c2cc3c(cc2c1=O)OCO3 | 0% (inactive) |
| CS(=O)(=O)C1=C(O)C(=O)N(c2ccccc2)C1c1ccccc1 (stereo not given) | 5% (inactive) |
| COc1cc(C2c3c(n[nH]c3C)C(=O)N2c2ccc(Br)cc2)ccc1O (stereo not given) | 4% (inactive) |
| Cc1cc(C)cc(OCCCC(=O)O)c1 | 4% (inactive) |

| SMILES | inhibition |
| --- | --- |
| CCn1c(SCC(=O)c2ccc(Cl)cc2)nnc1-c1ccoc1C | 0% (inactive) |
| CN(C1CCCCC1)S(=O)(=O)c1ccc(S(=O)(=O)N2CCN(CCC#N)CC2)cc1 | 6% (inactive) |
| Cc1cc(C)c2cc(CN(CC3CCCO3)C(=O)NC3CCCCC3)c(=O)[nH]c2c1 (stereo not given) | 0% (inactive) |
| CCOC(=O)C1C2C=CC3(CN(c4cccc(Cl)c4)C(=O)C13)O2 (stereo not given) | 0% (inactive) |
| COc1c(S(=O)(=O)n2nc(C)cc2C)ccc(Cl)c1Cl | 3% (inactive) |
| CCOC(=O)CN(C)Cc1c[nH]c2ccccc12 | 14% (inactive) |
| CCOC(=O)c1cc2sccc2n1Cc1ccccc1 | 1% (inactive) |
| CCc1ccccc1N=C1SCC(=O)N1C | 0% (inactive) |
| CCOC(=O)C1CCCN(C(=O)c2cc3c(=O)n4cccc(C)c4nc3n2C)C1 (stereo not given) | 0% (inactive) |
| CC1=C(C(=O)OC2CCCCC2)C(c2cccnc2)n2ncnc2N1 (stereo not given) | 0% (inactive) |
| Cc1c(NC(=O)C2CCCNC2=O)c(=O)n(-c2ccccc2)n1C (stereo not given) | 0% (inactive) |
| CCN(CC)c1ncc(C)c(=O)[nH]1 | 1% (inactive) |
| CCC1(CC)C(=O)C(C)(C)C(=O)OC1c1cccs1 (stereo not given) | 0% (inactive) |
| O=C(CS(=O)CC(=O)Nc1cccc2c1CCCC2)Nc1ccc(F)cc1 (stereo not given) | 0% (inactive) |
| O=C(CCN1CCN(CCO)CC1)Nc1ccc(OCc2ccccc2)cc1 | 6% (inactive) |
| CSCSC1=C(C#N)C(c2ccc(Cl)cc2)C(C(C)=O)=C(C)N1 (stereo not given) | 0% (inactive) |
| COc1ccc(OCC(O)Cn2c(Br)nc3c2c(=O)[nH]c(=O)n3C)cc1 (stereo not given) | 11% (inactive) |
| CCOC(=O)c1cnc(-n2cc(C)cn2)nc1Nc1ccccc1OC | 0% (inactive) |
| CCOC(=O)C(C#N)C(c1cccnc1)c1c(C)[nH][nH]c1=O (stereo not given) | 3% (inactive) |
| CN1C(=O)CC(C(=O)Nc2ccc(F)cc2)SC1=Nc1ccc2c(c1)OCO2 (stereo not given) | 0% (inactive) |
